# According to PubChem BioAssay (NCATS):
# “And” between values parts separate entries of the source, which are not always exact repeats. Equal values may be shown once. Records with an inconclusive call do not appear. A number with no mark means an inactive call. The source made the active and inactive calls. Unless noted, the call rests on the fitted dose curve; in most records, active means well fitted curve in the direction sought with a large enough effect; inconclusive means small, poorly fitted or top-dose-only effect, or another doubt; inactive means no such curve, though single readings can be large; an effect the other way counts as inactive or inconclusive.
# Experiments:
# [1] = biological target: Cellular tumor antigen p53 (Homo sapiens) (UniProt P04637); assay: Primary qHTS for small molecule compounds that upregulate eGFP-tagged delta133p53alpha (in N-terminal) cells. (AID 2060322); conditions: NCI-H358 eGFP-delta133p53alpha fluorescence, 24 h; activation: hits give high values; further: nearly all actives have a fitted effect of over 75% in size;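 on activation: cells pre-induced with doxycycline then dosed without doxycycline; series mostly up to about 56 µM; 0% = DMSO vehicle and 100% = reference activator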
# Chain of Cellular tumor antigen p53 (Homo sapiens) (P04637 whole entry, looked up): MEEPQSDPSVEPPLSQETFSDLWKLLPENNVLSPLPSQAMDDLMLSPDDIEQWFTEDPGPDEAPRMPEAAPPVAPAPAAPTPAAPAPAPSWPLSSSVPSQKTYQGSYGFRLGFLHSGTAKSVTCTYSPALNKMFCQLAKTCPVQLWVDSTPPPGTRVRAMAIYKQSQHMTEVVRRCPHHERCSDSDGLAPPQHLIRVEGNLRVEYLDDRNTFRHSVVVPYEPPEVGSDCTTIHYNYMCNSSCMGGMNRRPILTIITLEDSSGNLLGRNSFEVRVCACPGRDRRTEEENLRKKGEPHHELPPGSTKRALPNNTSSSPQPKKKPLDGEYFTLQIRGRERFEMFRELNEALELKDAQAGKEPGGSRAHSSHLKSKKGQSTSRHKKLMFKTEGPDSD
# How it was run: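 NCI-H358 cells pre-induced 24 h with 10 ng/ml doxycycline for eGFP-delta133p53alpha, plated dox-free and exposed 24 h at 37C to titrated compounds. Fixed, Hoechst-stained; gated GFP peak intensity by laser scanning cytometry, normalized to DMSO (0%) and 57.5 uM 5-azacytidine (100%).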
# [2] = BET inhibitor-based combinations targeting novel dependencies in MECOM-rearranged (r) AML: AML-194 cell line (AID 2202237; further: nearly all actives have a fitted effect of over 40% in size)
# How it was run: (§1)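 Viability of cells (500 per well) is scored by luminescent CellTiter-Glo at 48 hr post-dosing. Eleven-point titrations are normalized to DMSO and empty controls and reduced to AUC values.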
# [3] = biological target: Cellular tumor antigen p53 (Homo sapiens) (UniProt P04637); assay: Primary qHTS for small molecule compounds that upregulate eGFP-tagged delta133p53alpha (in C-terminal) cells. (AID 2060324)
# How it was run: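 Readout: filtered GFP peak intensity of gated cells (laser scanning cytometer), normalized plate-wise to intraplate controls, DMSO wells = 0% activity. Cells: NCI-H358 D133p53a-eGFP, dox 100 ng/ml 24 h beforehand, then compound 24 h, 37 °C.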
# [4] = biological target: Aldehyde dehydrogenase, mitochondrial (Homo sapiens) (UniProt P05091); assay: qHTS for Inhibitors of the Aldehyde Dehydrogenase Family (ALDH2) Validation screens (AID 2061302; active means well fitted inhibition curve with a large enough effect; title and protocol of this record describe different tests)
# [5] = BET inhibitor-based combinations targeting novel dependencies in MECOM-rearranged (r) AML: MV-4-11 cell line (AID 2202233); further: nearly all actives have a fitted effect of over 45% in size
# How it was run: (§2)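 Using pin-tool transfer, drugs were added in 11 doses to cells (500/well), incubated 48 hr, and assessed with CellTiter-Glo. Z-AUC is a mean-centring transformation applied separately to each screened line.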
# [6] = BET inhibitor-based combinations targeting novel dependencies in MECOM-rearranged (r) AML: UCSD-AML1 cell line (AID 2202235); further: nearly all actives have a fitted effect of over 40% in size
# How it was run: as §2
# [7] = BET inhibitor-based combinations targeting novel dependencies in MECOM-rearranged (r) AML: AML-191 cell line (AID 2202236; further: nearly all actives have a fitted effect of over 35% in size)
# How it was run: as §1
# [8] = BET inhibitor-based combinations targeting novel dependencies in MECOM-rearranged (r) AML: HNT-34 cell line (AID 2202234); further: nearly all actives have a fitted effect of over 35% in size
# How it was run: as §2
# [9] = biological target: Aldehyde dehydrogenase, mitochondrial (Homo sapiens) (UniProt P05091); assay: qHTS for Inhibitors of the Aldehyde Dehydrogenase Family (ALDH2) Confirmatory screens (AID 2061303; active means well fitted inhibition curve with a large enough effect; title and protocol of this record describe different tests; further: nearly all actives have a fitted effect of over 45% in size)
# [10] = qHTS for Inhibitors of the Aldehyde Dehydrogenase Family (ALDH1A2, ALDH1A3, ALDH2, ALDH3A1) (AID 2061307); further: test system not described further here; nearly all actives have a fitted effect of over 50% in size
# [11] = biological target: Aldehyde dehydrogenase, mitochondrial (Homo sapiens) (UniProt P05091); assay: qHTS for Inhibitors of the Aldehyde Dehydrogenase Family (ALDH2) Primary screen (AID 2061308); further: nearly all actives have a fitted effect of over 55% in size
# [12] = biological target: Retinaldehyde dehydrogenase 3 (Homo sapiens) (UniProt P47895); assay: qHTS for Inhibitors of the Aldehyde Dehydrogenase Family (ALDH1A3) Confirmatory screens (AID 2061311); further: nearly all actives have a fitted effect of over 60% in size
# [13] = biological target: Retinal dehydrogenase 2 (Homo sapiens) (UniProt O94788); assay: qHTS for Inhibitors of the Aldehyde Dehydrogenase Family (ALDH1A2) Confirmation screens (AID 2061314); further: nearly all actives have a fitted effect of over 65% in size
# [14] = biological target: Aldehyde dehydrogenase 1A1 (Homo sapiens) (UniProt P00352); assay: qHTS for Inhibitors of the Aldehyde Dehydrogenase Family (ALDH1A1) Confirmatory screens (AID 2061316); further: nearly all actives have a fitted effect of over 65% in size
# [15] = BET inhibitor-based combinations targeting novel dependencies in MECOM-rearranged (r) AML: SET-2 cell line (AID 2202231); conditions: SET-2 AML cells viability, CellTiter-Glo luminescence, 48 h; viability: hits give low values, concentration not given here; further: nearly all actives have a fitted effect of over 35% in size
# How it was run: as §1
# [16] = BET inhibitor-based combinations targeting novel dependencies in MECOM-rearranged (r) AML: OCI-AML3 cell line (AID 2202232); conditions: Potency: OCI-AML3 viability; further: nearly all actives have a fitted effect of over 35% in size
# How it was run: as §1
# Potency means the concentration at half of the fitted maximal effect.
smiles,measurement,setting,value
CCCCCCCc1ccc(CCc2cccc(O)c2C(=O)O)cc1,activation,[1],-21.9% and 7.82%
same,Potency,[2],inactive
CC(C)COC(=O)OCN1C(=O)CN(CCN2CC(=O)N(COC(=O)OCC(C)C)C(=O)C2)CC1=O,Potency,[3],inactive
same,Potency,[4],inactive
S=P(N1CC1)(N1CC1)N1CC1,activation,[1],31.6%
same,Potency,[5],20.9 µM (active)
same,Potency,[6],inactive
same,Potency,[7],26.3 µM (active)
CCCCc1oc2ccccc2c1C(=O)c1cc(I)c(OCCN(CC)CC)c(I)c1,activation,[1],-16.4% and -32.6%
same,Potency,[5],18.6 µM (active)
same,Potency,[6],23.5 µM (active)
same,Potency,[7],20.9 µM (active)
Cc1cc(=O)oc2cc(O)ccc12,activation,[1],-17.5% and -1.39%
same,Potency,[5],inactive
same,Potency,[8],inactive
same,Potency,[6],inactive
same,Potency,[7],inactive
same,Potency,[2],inactive
O=C(NCCCNc1nc(Nc2cccc(NC(=O)N3CCCC3)c2)ncc1I)c1cccs1,activation,[1],9.72%
same,Potency,[6],5.25 µM (active)
Cn1cncc1[C@@](N)(c1ccc(Cl)cc1)c1ccc2c(c1)c(-c1cccc(Cl)c1)cc(=O)n2C,activation,[1],15.2%
same,Potency,[8],0.0021 µM (active)
Cc1nc2ccc(C(=O)N3CCC4(CC3)CC(=O)c3c(cnn3C(C)C)C4)cc2[nH]1,activation,[1],23%
same,Potency,[6],inactive
same,Potency,[2],inactive
COc1cc2ncnc(Nc3cccc(Br)c3)c2cc1OC,activation,[1],29.9%
same,Potency,[8],9.34 µM (active)
same,Potency,[6],20.9 µM (active)
same,Potency,[7],20.9 µM (active)
CC(N)=NCCCC[C@@H](N)C(=O)O,Potency,[3],inactive
same,Potency,[4],inactive
Nc1nc(N)c2nc(-c3cccc(O)c3)c(-c3cccc(O)c3)nc2n1,Potency,[1],24.3 µM (active)
same,Potency,[8],inactive
same,Potency,[6],inactive
same,Potency,[7],18.6 µM (active)
CCOC(CN1C(=O)[C@](CC(=O)Nc2ccc(C)cc2)(NC(=O)Nc2ccc(C)cc2)c2ccccc21)OCC,activation,[1],0.237%
same,Potency,[5],23.5 µM (active)
same,Potency,[6],inactive
CCc1c(O)cc(O)c(C(=O)c2ccc(OCCN3CCOCC3)c(OC)c2)c1CC(=O)N(CCOC)CCOC,activation,[1],38.5%
same,Potency,[8],0.662 µM (active)
same,Potency,[6],0.263 µM (active)
CC(C)(C)OC(=O)CN(Cc1ccc(Cl)cc1)Cc1ccc([N+](=O)[O-])s1,activation,[1],-41.8%
same,Potency,[5],18.6 µM (active)
same,Potency,[6],inactive
same,Potency,[7],inactive
same,Potency,[2],inactive
CN[C@@H](C)C(=O)N[C@H]1CCCC[C@H]2CC[C@@H](C(=O)N[C@@H](c3ccccc3)c3cn(CCCCc4ccc(CCCCn5cc([C@@H](NC(=O)[C@@H]6CC[C@@H]7CCCC[C@H](NC(=O)[C@H](C)NC)C(=O)N76)c6ccccc6)nn5)cc4)nn3)N2C1=O,activation,[1],16.4%
same,Potency,[8],inactive
Cc1ccc(NC(=O)c2ccc(CN3CCN(C)CC3)cc2)cc1Nc1nc(-c2cccnc2)cs1,activation,[1],4.59%
same,Potency,[8],5.25 µM (active)
same,Potency,[6],inactive
COc1cc2c(cc1OC)-c1cc(=Nc3c(C)cc(C)cc3C)n(C)c(=O)n1CC2,Potency,[3],inactive
same,Potency,[4],inactive
COc1ccc(CC2SC(=O)NC2=O)cc1C(=O)NCc1ccc(C(F)(F)F)cc1 (stereo unspecified),activation,[1],-5.55%
same,Potency,[6],inactive
same,Potency,[7],inactive
same,Potency,[2],inactive
C[N+](C)([O-])CCNc1ccc(NCC[N+](C)(C)[O-])c2c1C(=O)c1c(O)ccc(O)c1C2=O,activation,[1],9.32%
same,Potency,[5],0.468 µM (active)
same,Potency,[6],9.34 µM (active)
C[n+]1cc2c3c(ccc2c2ccc4cc5c(cc4c21)OCO5)OCO3,Potency,[3],7.57 µM (active)
O=C(c1ccc(F)cc1)N1CCC[C@H](c2nc(-c3ccc(F)cc3)no2)C1,activation,[1],6.17%
same,Potency,[5],18.6 µM (active)
same,Potency,[6],inactive
same,Potency,[2],inactive
COc1cc2ncn(-c3cc(OCc4ccccc4S(C)(=O)=O)c(C#N)s3)c2cc1OC,activation,[1],-10.5%
same,Potency,[5],inactive
same,Potency,[8],inactive
same,Potency,[7],inactive
same,Potency,[2],inactive
CC(C)Oc1ccc2c(=O)c(-c3ccccc3)coc2c1,activation,[1],-6.21% and -9.21% and 6.6%
same,Potency,[8],inactive
same,Potency,[6],inactive
same,Potency,[2],inactive
N#CC(c1ccc(Cl)cc1)c1c(Cl)cc(-n2ncc(=O)[nH]c2=O)cc1Cl (stereo unspecified),activation,[1],-23%
same,Potency,[5],inactive
same,Potency,[7],16.6 µM (active)
same,Potency,[2],inactive
O=C1CSC(=O)N1C(CCc1ccncc1)COc1ccc(-c2cccc([N+](=O)[O-])c2)cc1 (stereo unspecified),activation,[1],-7.57%
same,Potency,[5],16.6 µM (active)
same,Potency,[6],inactive
O=C1CCc2ccc(OCCCCN3CCN(c4cccc(Cl)c4Cl)CC3)cc2N1,activation,[1],-4.19%
same,Potency,[5],16.6 µM (active)
same,Potency,[8],20.9 µM (active)
same,Potency,[6],23.5 µM (active)
same,Potency,[7],23.5 µM (active)
same,Potency,[2],26.3 µM (active)
CC(COc1ccccc1)N(CCCl)Cc1ccccc1 (stereo unspecified),activation,[1],-9.21% and 7.69%
same,Potency,[8],16.6 µM (active)
same,Potency,[6],inactive
same,Potency,[7],inactive
same,Potency,[2],inactive
O=C(Nc1ccccc1Br)N[C@@H]1CCN(c2ccc(C(F)(F)F)cn2)C1,activation,[1],10.1%
same,Potency,[5],inactive
same,Potency,[8],inactive
same,Potency,[6],inactive
same,Potency,[7],inactive
same,Potency,[2],inactive
CC[C@@H]([C@H](C)O)n1ncn(-c2ccc(N3CCN(c4ccc(OCC5CO[C@@](Cn6cncn6)(c6ccc(F)cc6F)C5)cc4)CC3)cc2)c1=O (stereo partly specified),activation,[1],7.66%
same,Potency,[6],inactive
same,Potency,[2],4.17 µM (active)
CC(C)N(CCC(=O)c1ccc2ccccc2c1)Cc1ccccc1,Potency,[3],23.9 µM (active)
same,Potency,[4],355 nM (active) and 2.51 µM (active)
same,Potency,[9],3.16 µM (active)
same,Potency,[10],0.0127 µM (active)
same,Potency,[11],0.251 µM (active)
same,Potency,[12],0.283 µM (active)
same,Potency,[13],0.0565 µM (active)
same,Potency,[14],0.0449 µM (active)
same,Potency,[15],8.33 µM (active)
same,Potency,[16],4.17 µM (active)
same,Potency,[5],2.09 µM (active)
same,Potency,[8],5.25 µM (active)
same,Potency,[6],4.17 µM (active)
same,Potency,[7],6.61 µM (active)
same,Potency,[2],7.42 µM (active)
